An excerpt weighted towards active compounds, which were near 27% of everything screened.
CYP2C19 inhib: human CYP2C19 inhibition | 21% of 96,000 active | P33261 | inhibition, % at 5 µM | CYP2C19 Supersomes, luciferin-H EGE luminescence, 30 min;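 active means CYP2C19 inhibition above a set limit at 5 µM in the primary screen, cut at about 50% in these data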;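 further: plate controls were negative control wells for no effect and 2.5 mM tranylcypromine positive control for full effect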
sEH activator: increases human soluble epoxide hydrolase activity. P34913. purified human sEH enzymatic activity, activator screen. activation, % at 2 µM. 0.04% of 91,000 active. AID 717; in the data active means activation above about 37%
Target sequence (P34913 whole entry, looked up): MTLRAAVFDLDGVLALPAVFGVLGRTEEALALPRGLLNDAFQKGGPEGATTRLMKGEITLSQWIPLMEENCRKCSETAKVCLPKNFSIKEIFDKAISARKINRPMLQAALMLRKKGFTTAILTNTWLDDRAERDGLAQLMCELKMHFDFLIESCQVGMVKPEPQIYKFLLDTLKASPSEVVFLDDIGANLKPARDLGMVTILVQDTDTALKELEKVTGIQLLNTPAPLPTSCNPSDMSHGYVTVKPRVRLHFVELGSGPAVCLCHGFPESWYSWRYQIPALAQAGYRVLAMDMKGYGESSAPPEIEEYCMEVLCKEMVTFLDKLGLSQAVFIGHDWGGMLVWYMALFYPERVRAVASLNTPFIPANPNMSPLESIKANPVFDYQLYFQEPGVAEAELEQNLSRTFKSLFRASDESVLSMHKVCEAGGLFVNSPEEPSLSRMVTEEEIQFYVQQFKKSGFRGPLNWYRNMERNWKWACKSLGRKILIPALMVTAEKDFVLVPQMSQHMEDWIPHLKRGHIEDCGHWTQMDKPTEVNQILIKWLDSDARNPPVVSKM
CYP2C9 inh: inhibitors of human CYP2C9; CYP2C9 Supersomes, luciferin-H conversion, luminescence; inhibition, % at 5 µM; 20% of 96,000 active; AID 777;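 active means blocking of liver enzyme CYP2C9 beyond about 50% at 5 µM, limit read from the data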
sEH inh: blocks human soluble epoxide hydrolase activity; inhibition, % at 2 µM; recombinant human sEH enzymatic activity assay; P34913; 0.34% of 91,000 active; in the data active means inhibition above about 80%
CYP2C9 act: CYP2C9 (human) activation; activation factor at 5 µM; recombinant CYP2C9, luciferin-H conversion, luminescence; hits give high values; factor 1 = untreated enzyme, 0 = blocked; P11712; 1.4% of 96,000 active;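 active means activation factor of 2 or more for CYP2C9 at a 5 µM dose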;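 further: 0 = sulfaphenazole-blocked wells and 1 = vehicle-only wells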
CYP2C19 activ: increases human CYP2C19 enzyme activity. 96,000 tested, under 10 active. activation factor at 5 µM. recombinant CYP2C19, luciferin-H EGE luminescence; hits give high values; 0 = fully inhibited enzyme, 1 = untreated enzyme;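 active means activation factor of at least 2 at 5 µM in the primary screen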;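 further: 0 = wells with 2.5 mM tranylcypromine and 1 = vehicle-only wells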
* hit, by the source's call; nt = no result shown.

SMILES	CYP2C19 inhib	sEH activator	CYP2C9 inh	sEH inh	CYP2C9 act	CYP2C19 activ
CCOc1ccc(C(=O)CSc2nnc(N)s2)cc1	58*	nt	34	nt	0.7	0.4
O=C(CN1CCC(n2nnc3cc(C(F)(F)F)ccc32)CC1)Nc1ccc2c(c1)OCCO2	82*	-3	87*	3	0.1	0.2
CSCC[C@H](NC(=O)OC(C)(C)C)C(=O)N1CCC(C(=O)N[C@@H](C)C(=O)O)CC1	4	4	-1	-6	1	1
CNC(=O)c1cc2cc(OC)ccc2n1CCN(Cc1ccccc1)Cc1ccccc1	92*	4	67*	-5	0.3	0.1
Cc1ccc(Cn2cnc3ccccc32)cc1	77*	11	58*	-16	0.4	0.2
N#Cc1nc(-c2ccco2)oc1N1CCc2ccccc2C1	68*	16	86*	-16	0.1	0.3
C=CCN1C(=O)NC2(O)C(=O)c3ccccc3C12O (stereo unspecified)	-10	4	5	0	1	1.1
Cc1cccc(C)c1NC(=O)CSc1nnc(-c2ccco2)n1N	57*	14	10	-15	0.9	0.4
Cn1c(=O)c2c(nc(CN3CCC(C(N)=O)CC3)n2Cc2c(Cl)cccc2Cl)n(C)c1=O	19	nt	68*	nt	0.3	0.8
CC12CN(S(=O)(=O)c3ccccc3)CC(C)(CN(S(=O)(=O)c3ccccc3)C1)C2	12	-4	8	6	0.9	0.9
COc1ccc(Oc2nccc(-c3ccccc3)c2C#N)cc1	30	10	28	-9	0.7	0.7
O=C(Nc1nc2ccccc2s1)C1CCCO1 (stereo unspecified)	40	13	18	-12	0.8	0.6
CCCCOc1ccc(-c2nnc(-c3ccncc3)o2)cc1	96*	nt	54*	nt	0.5	0
CC(=NCc1cccnc1)C1=C(O)c2ccccc2C1=O	38	nt	26	nt	0.7	0.6
Cc1ccc(N/C=C/C(=O)c2sc(-c3ccccc3)nc2C)cc1	8	0	21	3	0.8	0.9
Brc1ccc(Oc2ncc(CN3CCN(c4ccccc4)CC3)s2)cc1	57*	10	71*	-12	0.3	0.4
CCOC(=O)Nc1ccc2c(c1)N(C(=O)OCCN(C)C)c1ccccc1CC2	-2	4	6	-4	0.9	1
CCOC(=O)N1CCN(C(=O)c2ccc(C)c(S(=O)(=O)Nc3ccccc3)c2)CC1	3	11	43	-11	0.6	1
CSc1cccc(NC(=O)C2CCCN2S(=O)(=O)c2ccc(Br)s2)c1 (stereo unspecified)	98*	3	74*	0	0.3	0
CCOC(=O)C1CCCN(C(=O)c2ccc(CS(=O)(=O)Cc3ccccc3C)o2)C1 (stereo unspecified)	31	-1	37	-1	0.6	0.7
Cc1nc(SCC(=O)NC(C)c2ccccc2)c2oc3ccccc3c2n1 (stereo unspecified)	64*	-26	80*	26	0.2	0.4
CC(=O)c1ccc(OCCCN2CCCCC2)cc1	66*	-2	69*	-1	0.3	0.3
COc1cccc(C(=O)NCCC2=CCCCC2)c1	93*	-49	43	50	0.6	0.1
COc1ccccc1-c1nnc(SCC(=O)Nc2ccc(S(N)(=O)=O)cc2)n1C	38	4	76*	-8	0.2	0.6
O=c1cc(O)nc(SC23CC4CC(CC(C4)C2)C3)[nH]1	-6	2	0	-1	1	1.1
SMILES	CYP2C19 inhib	sEH activator	CYP2C9 inh	sEH inh	CYP2C9 act	CYP2C19 activ
CNC(=O)c1cc2cc(OC)ccc2n1CCN(C)C	63*	-1	-4	4	1	0.4
COC(=O)c1ccc(CSc2ncnc3c2oc2ccccc23)o1	2	5	34	-2	0.7	1
Cn1c2c(c(=O)[nH]c1=O)C(NC(=O)c1ccco1)(C(F)(F)F)C(=O)N2 (stereo unspecified)	-2	4	1	-2	1	1
CC(=O)Nc1ccc(S(=O)(=O)N2CCN(S(=O)(=O)N3CCCCCC3)CC2)cc1	6	6	1	0	1	0.9
CC(C)C(c1nnnn1C(C)(C)C)N1CCN(c2cccc(Cl)c2)CC1 (stereo unspecified)	70*	-14	98*	12	0	0.3
COCCn1c(-c2ccccc2)cnc1N	-3	-8	1	6	1	1
COc1cc(OC)cc(C(=O)NCCNC(=O)c2ccco2)c1	nt	-22	nt	23	nt	nt
Cc1ccc(S(=O)(=O)C2(C(=O)N(C)C3CCCCC3)CC2)cc1	50*	16	8	-18	0.9	0.5
COC(=O)c1nn(-c2ccccc2)c(Cl)c1/C=N/OCc1ccc(C)cc1	28	10	46	-6	0.5	0.7
CC(C)(C)n1nnnc1C(c1ccccc1F)N(Cc1ccco1)CC1CCCO1 (stereo unspecified)	30	14	71*	-13	0.3	0.7
O=C(OCCN1CCN(c2ncc(C(F)(F)F)cc2Cl)CC1)c1ccc(F)cc1	27	-8	69*	10	0.3	0.7
COc1ccc(NC(=S)NCCCn2ccnc2)cc1	nt	-17	nt	16	nt	nt
Cc1nn(C(=O)c2ccco2)c(C)c1CN1C(=O)c2ccccc2C1=O	42	11	96*	-13	0	0.6
COc1ccc(N2Cc3ccccc3C2)cc1Cl	12	11	58*	-12	0.4	0.9
CCN(CC)c1ncccc1C(=O)NCc1cccs1	99*	-4	65*	4	0.4	0
O=C(O)CCc1nn2cc(-c3ccccc3)nc2[nH]c1=O	nt	2	nt	-2	nt	nt
COc1ccc(OCCC(=O)Nc2cc(C)on2)cc1	63*	9	29	-6	0.7	0.4
Cc1ccc(CN2CCNC(=O)C2CC(=O)O)o1 (stereo unspecified)	-9	0	-11	-2	1.1	1.1
COc1ccc(Cl)cc1N(C)C(=O)CCc1nc(-c2ccc(C)cc2)no1	92*	0	94*	4	0.1	0.1
CCSc1cc(C2C(C#N)=C(N)OC(C)=C2C(=O)OC)c(C)o1 (stereo unspecified)	90*	-1	81*	1	0.2	0.1
COc1ccc(-c2cn3c(C)c(C(=O)NCc4ccc5c(c4)OCO5)sc3n2)cc1	nt	-21	nt	20	nt	nt
O=C1c2ccccc2C(O)(c2ncc[nH]2)N1CCc1ccccc1 (stereo unspecified)	92*	4	-1	-2	1	0.1

Compound activity as filed in PubChem.
